Results taken from PubChem BioAssay (NCI).
Where “and” joins values, the source holds several entries; their conditions need not be identical. Identical values can stand only once. Compounds without any hit were thinned out: in the full panel of roughly 83,000, 20% have a hit.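 48-hour exposure, single concentration, 96-well plates; percent growth endpoint where 0 means no net growth. Active: below 10.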 Calls of active or inactive are those of the source.

Assays:
Assay in all cases: NCI-60 one-dose screen, 48 h (100 = growth as untreated, 0 = no growth, -100 = all killed)
HCT-15 colon = system: HCT-15 colon
HT29 colon = conditions: 10 µM unless noted
SNB-75 CNS = system: SNB-75 CNS
SNB-19 CNS = system: SNB-19 CNS
U251 CNS = system: U251 CNS
PC-3 prostate = system: PC-3 prostate
SK-MEL-5 melanoma = system: SK-MEL-5 melanoma
UACC-62 melanoma = system: UACC-62 melanoma
LOX IMVI melanoma = conditions: 10 µM unless noted
SK-MEL-28 melanoma = system: SK-MEL-28 melanoma
SK-MEL-2 melanoma = system: SK-MEL-2 melanoma
EKVX NSCLC = system: EKVX NSCLC
SN12C renal = system: SN12C renal
UO-31 renal = system: UO-31 renal
TK-10 renal = system: TK-10 renal
ACHN renal = system: ACHN renal
CAKI-1 renal = system: CAKI-1 renal
A498 renal = conditions: 10 µM unless noted
CCRF-CEM leukemia = system: CCRF-CEM leukemia
MOLT-4 leukemia = system: MOLT-4 leukemia

Measured: growth

c1ccc(NCc2ccc3c(c2)OCO3)cc1
inactive: HCT-15 colon; 10 µM unless noted 108% and 93% | HT29 colon 103% and 104% | SNB-75 CNS; 10 µM unless noted 89.7% and 95.8% | SNB-19 CNS; 10 µM unless noted 99% | U251 CNS; 10 µM unless noted 99.3% and 93.3% | PC-3 prostate; 10 µM unless noted 96.1% and 93.6% | SK-MEL-5 melanoma; 10 µM unless noted 100% | UACC-62 melanoma; 10 µM unless noted 110% and 100% | LOX IMVI melanoma 106% and 98.9% | SK-MEL-28 melanoma; 10 µM unless noted 120% and 105% | SK-MEL-2 melanoma; 10 µM unless noted 106% and 105% | EKVX NSCLC; 10 µM unless noted 107% | SN12C renal; 10 µM unless noted 105% and 100% | UO-31 renal; 10 µM unless noted 78.7% and 83% | TK-10 renal; 10 µM unless noted 102% and 99.7% | ACHN renal; 10 µM unless noted 109% and 97.4% | CAKI-1 renal; 10 µM unless noted 96.8% and 101% | A498 renal 101% and 86.9% | CCRF-CEM leukemia; 10 µM unless noted 101% and 92.3% | MOLT-4 leukemia; 10 µM unless noted 95.7% and 97.2%

Fc1ccccc1Nc1n[nH]c(=S)s1
active: CCRF-CEM leukemia; 10 µM unless noted -60%
inactive: HCT-15 colon; 10 µM unless noted 98.3% | HT29 colon 103% | SNB-75 CNS; 10 µM unless noted 101% | SNB-19 CNS; 10 µM unless noted 104% | U251 CNS; 10 µM unless noted 101% | PC-3 prostate; 10 µM unless noted 106% | SK-MEL-5 melanoma; 10 µM unless noted 101% | UACC-62 melanoma; 10 µM unless noted 95.3% | LOX IMVI melanoma 128% | SK-MEL-28 melanoma; 10 µM unless noted 102% | SK-MEL-2 melanoma; 10 µM unless noted 116% | EKVX NSCLC; 10 µM unless noted 136% | SN12C renal; 10 µM unless noted 99.9% | UO-31 renal; 10 µM unless noted 95.5% | TK-10 renal; 10 µM unless noted 115% | ACHN renal; 10 µM unless noted 110% | CAKI-1 renal; 10 µM unless noted 113% | A498 renal 94.6% | MOLT-4 leukemia; 10 µM unless noted 114%

OC(CSc1ccccc1)CN1CCN(c2cccc(Cl)c2)CC1 (stereo unspecified)
inactive: HCT-15 colon; 10 µM unless noted 105% and 101% | HT29 colon 104% and 96.5% | SNB-75 CNS; 10 µM unless noted 91.7% and 102% | SNB-19 CNS; 10 µM unless noted 100% and 111% | U251 CNS; 10 µM unless noted 95% and 102% | PC-3 prostate; 10 µM unless noted 92.9% and 97.8% | SK-MEL-5 melanoma; 10 µM unless noted 97.4% and 96.8% | UACC-62 melanoma; 10 µM unless noted 92.2% and 96.9% | LOX IMVI melanoma 96.7% and 96.3% | SK-MEL-28 melanoma; 10 µM unless noted 103% and 99.1% | SK-MEL-2 melanoma; 10 µM unless noted 98.3% and 100% | EKVX NSCLC; 10 µM unless noted 102% and 99% | SN12C renal; 10 µM unless noted 94.3% and 103% | UO-31 renal; 10 µM unless noted 76% and 75% | TK-10 renal; 10 µM unless noted 101% and 112% | ACHN renal; 10 µM unless noted 103% and 101% | CAKI-1 renal; 10 µM unless noted 92.2% and 87.9% | A498 renal 116% and 89.9% | CCRF-CEM leukemia; 10 µM unless noted 92.5% and 98.1% | MOLT-4 leukemia; 10 µM unless noted 76.1% and 94.9%

Cc1[nH]c(-c2nc3ccccc3[nH]2)c(C)c1C(=O)NC(C)C1CCCCC1 (stereo unspecified)
inactive: HCT-15 colon; 10 µM 69% | SNB-75 CNS; 10 µM 79.6% | SNB-19 CNS; 10 µM 86.6% | U251 CNS; 10 µM 96.7% | PC-3 prostate; 10 µM 78.5% | SK-MEL-5 melanoma; 10 µM 80.2% | UACC-62 melanoma; 10 µM 78.1% | LOX IMVI melanoma 84.7% | SK-MEL-28 melanoma; 10 µM 89.2% | SK-MEL-2 melanoma; 10 µM 87.2% | EKVX NSCLC; 10 µM 93.2% | SN12C renal; 10 µM 86.1% | UO-31 renal; 10 µM 89% | TK-10 renal; 10 µM 103% | ACHN renal; 10 µM 99% | CAKI-1 renal; 10 µM 85.8% | CCRF-CEM leukemia; 10 µM 81.3% | MOLT-4 leukemia; 10 µM 72.4%
active: HCT-15 colon; 100 µM -80.6% | SNB-75 CNS; 100 µM -98.9% | SNB-19 CNS; 100 µM -94.7% | U251 CNS; 100 µM -64.5% | PC-3 prostate; 100 µM -58.3% | SK-MEL-5 melanoma; 100 µM -99.6% | UACC-62 melanoma; 100 µM -96.5% | SK-MEL-28 melanoma; 100 µM -94.9% | SK-MEL-2 melanoma; 100 µM -81.6% | EKVX NSCLC; 100 µM -84.9% | SN12C renal; 100 µM -89.7% | UO-31 renal; 100 µM -97.8% | TK-10 renal; 100 µM -91% | ACHN renal; 100 µM -90.9% | CAKI-1 renal; 100 µM -97.2% | A498 renal -93.3% [100 µM] | CCRF-CEM leukemia; 100 µM -72.7% | MOLT-4 leukemia; 100 µM -51.3%
